Hits are enriched below; roughly 2.3% of the tested compounds scored in any of these assays.
CHRM1 agonist = activates human CHRM1 receptor. CHO-K1 hM1, Fluo-8 calcium fluorescence, agonist mode; 0% DMSO, 100% acetylcholine EC100. activation, % at 3 µM. 360,000 tested, 0.33% active;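 active = activation above the run's mean compound activation plus 3 SD, cut at about 16% in these data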;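 also: peak over basal fluorescence ratio within a 140 s kinetic read after compound addition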
Target sequence (P11229 whole entry, looked up): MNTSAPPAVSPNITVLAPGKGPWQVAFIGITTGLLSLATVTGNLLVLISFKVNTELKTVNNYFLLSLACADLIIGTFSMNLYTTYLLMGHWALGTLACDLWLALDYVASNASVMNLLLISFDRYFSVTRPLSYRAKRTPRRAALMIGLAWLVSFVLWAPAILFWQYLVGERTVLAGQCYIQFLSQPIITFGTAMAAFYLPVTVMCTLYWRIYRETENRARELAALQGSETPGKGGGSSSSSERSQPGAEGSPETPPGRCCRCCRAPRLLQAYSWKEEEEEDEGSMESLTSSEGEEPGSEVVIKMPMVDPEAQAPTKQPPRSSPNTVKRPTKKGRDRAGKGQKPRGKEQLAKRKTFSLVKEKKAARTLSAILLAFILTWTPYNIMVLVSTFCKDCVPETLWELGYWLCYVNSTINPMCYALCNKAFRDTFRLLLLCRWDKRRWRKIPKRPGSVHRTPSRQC
CHRM1 antagonist = antagonists of human M1 muscarinic receptor. 360,000 tested, 1.3% active. inhibition, % at 3 µM. CHO-K1 hM1, Fluo-8 calcium fluorescence, ACh EC80 antagonist. AID 588852;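 active = percent inhibition above its own plate's cutoff, namely the mean of that plate's compound wells plus 3 SD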;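 also: peak over basal fluorescence ratio during 140 s after agonist addition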
CHO-K1 Ca ag = M1 agonist counterscreen hit in parental CHO-K1 cells | AID 602248 | Fluo-8 calcium fluorescence; scaled to maximal ATP response, vehicle zero | 360,000 tested, 0.48% active | activation, % at 3 µM; in the data active = activation above about 15%;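 also: untransfected CHO-K1 host cells lacking M1 receptor as counterscreen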
CHO-K1 Ca antag = M1 antagonist counterscreen hit in parental CHO-K1 cells | ATP-induced calcium, Fluo-8 fluorescence | inhibition, % at 3 µM | 360,000 tested, 0.6% active;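 active = inhibition above a per-plate cutoff, the plate's mean sample inhibition plus 3 SD, cut at about 24% in these data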
CHRM1 PAM = human CHRM1 positive allosteric modulation; P11229; CHO-K1 hM1, Fluo-8 calcium fluorescence, ACh EC20; 0% = ACh EC20, 100% = maximal ACh; AID 588819; 360,000 tested, 0.088% active; activation, % at 3 µM; in the data active = activation above about 19%, passing the limit was not always enough
M1 PAM parental = M1 PAM counterscreen hit in parental CHO-K1 cells; ATP EC20, Fluo-8 calcium fluorescence; 0% at ATP EC20, 100% at ATP max; activation, % at 3 µM; 360,000 tested, 0.02% active; AID 602247;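 active = activation above the run cutoff, the mean activation of all test compounds plus 3 SD, cut at about 40% in these data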;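 also: peak over basal fluorescence ratio in a 140 s read after ATP addition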
Hits are given with their value; i = inactive; nt = no result shown.

SMILES	CHRM1 agonist	CHRM1 antagonist	CHO-K1 Ca ag	CHO-K1 Ca antag	CHRM1 PAM	M1 PAM parental
COc1ccc(-c2ccc(-c3cc(=O)oc4c(C(C)C)ccc(C)c34)cc2)cc1	i	i	i	i	i	i
CCCN(CCC)CCCOC(=O)c1ccc(Cl)cc1Cl	i	68	i	i	i	i
N#Cc1c(N2CCOCC2)nc(-c2ccco2)c2c1CCCC2	i	i	i	25	i	i
O=C(O)C(c1ccccc1)N1C(=O)c2ccccc2C1=O (stereo unspecified)	i	i	i	i	i	i
O=S1(=O)C[C@@H](N2CCC(Cc3ccccc3)CC2)[C@H](COCc2ccccc2)N1	i	i	i	i	i	i
CCCN1CCC(=O)N(CCOc2ccccc2)CC1	i	i	i	24.2	i	i
Cc1ccc(C(c2sc3nc(C)nn3c2O)N2CCN(CCO)CC2)cc1 (stereo unspecified)	i	i	i	i	i	i
O=C(Nc1cccc(-c2nc3ccccc3s2)c1)c1cccs1	i	30	i	i	i	i
C[N+]1(CCCOC(=O)C2(c3ccccc3)CCCC2)CCOCC1	i	100	i	i	i	i
CCCNC(=O)COc1coc(CN2CCN(c3ccc(F)cc3)CC2)cc1=O	i	i	i	i	i	i
CN(CC(=O)Nc1cccc(S(=O)(=O)N2CCCC2)c1)CC(=O)Nc1ccc(Cl)c(C(F)(F)F)c1	i	26	i	32	i	i
O=c1c2ccccc2ncn1-c1ccc([N+](=O)[O-])cc1Cl	i	i	i	24	i	i
CCOc1ccc2ncc(S(=O)(=O)c3ccc(C)cc3)c(N3CCC4(CC3)OCCO4)c2c1	i	35	i	i	i	i
CCN1/C(=C/c2ccc3cccc(C)c3[n+]2CC)Sc2ccccc21	i	50.6	i	i	i	i
COCCN(CC1CCCN(C2Cc3ccccc3C2)C1)C(=O)CCC(N)=O (stereo unspecified)	i	47	i	i	i	i
O=C(/C=C/c1cccs1)Nc1cccc(NC(=O)/C=C/c2cccs2)n1	i	47	i	i	i	i
CCN(CC)C(=O)C(C(=O)c1cccc([N+](=O)[O-])c1)n1cc(Cl)ccc1=O (stereo unspecified)	i	i	i	i	i	i
Cc1cccc(C)c1N(C(=O)c1ccco1)C(C(=O)NC1CCCC1)c1ccncc1 (stereo unspecified)	i	i	i	i	i	i
CCOC(=O)c1c(NC(=S)N2CCN(C)CC2)sc2c1CCN(C(=O)OCC)C2	23	i	i	i	i	i
CCC(C)c1ccc(C(CC)NC(=O)C2CCCO2)cc1 (stereo unspecified)	i	i	i	i	i	i
CCOC(=O)C1CCCN(C2CC(=O)N(c3ccc(N4C(=O)CC(N5CCCC(C(=O)OCC)C5)C4=O)cc3)C2=O)C1 (stereo unspecified)	38.8	i	i	i	i	i
O=C(NCC1CCN(Cc2ccc(F)cc2)CC1)C1CCCN(c2ncnc3c2nc2n3CCCCC2)C1 (stereo unspecified)	i	70.0	i	i	i	i
Cc1ccc(S(=O)(=O)Nc2cc(=O)[nH]c(SCc3ccc(Cl)cc3)n2)cc1	39	i	i	i	i	i
CCN(CC)CCNC(=O)c1cc(Br)c(N)cc1OC	i	i	i	35	i	i
O=C(CCN1CCCCCC1)c1ccccc1	i	i	i	i	i	i
SMILES	CHRM1 agonist	CHRM1 antagonist	CHO-K1 Ca ag	CHO-K1 Ca antag	CHRM1 PAM	M1 PAM parental
OC(c1ccc(F)cc1)c1nc(-c2ccc(F)c(Cl)c2)cs1 (stereo unspecified)	i	i	i	i	i	i
O=C(O)C12CC3CC(C1)CC(n1ncc(N4CCN(c5ccccc5)CC4)c(Cl)c1=O)(C3)C2	i	i	i	i	i	i
Cc1cccc(N2CCN(C(=O)c3ccc(NS(=O)(=O)c4c(C)noc4C)cc3)CC2)c1C	i	i	i	i	i	i
Cc1cc(/C=N/n2cnnc2)c(C)n1-c1ccc(OCc2ccc(Cl)cc2Cl)cc1	i	i	i	42.6	i	i
CN(C)Cc1csc(NC(=O)Nc2ccccc2-c2ccccc2)n1	i	28	i	i	i	i
Cc1cc(C)cc(N(CCC#N)C(=O)CSc2n[nH]c(N)n2)c1	i	i	i	i	i	i
CC(=O)c1ccc(OCC(=O)NCCC2=CCCCC2)cc1	i	i	i	i	24	i
NC(=O)c1ccsc1NC(=O)COC(=O)CCOc1ccccc1	i	i	17	i	i	i
CCc1nc2c(OCCOc3ccc(F)cc3)cccn2c1N(C)C(=O)CC(C)C	i	i	i	i	i	i
COc1ccc(OC)c(NC(=O)C2C3C=CC(C3)C2C(=O)NCc2cccnc2)c1 (stereo unspecified)	i	i	i	i	i	i
CC(=O)Oc1ccc(OC(C)=O)c(SCCCCCN2CCOCC2)c1	i	i	i	i	i	i
COc1cc2c(cc1NC(=S)Nc1ccccc1C)oc1ccccc12	i	i	i	i	25	i
C[n+]1c(-c2ccccc2)sc([S-])c1-c1ccccc1	i	i	i	i	i	i
COc1cc(CC(=O)OCC(=O)Nc2sccc2C(N)=O)cc(OC)c1OC	i	i	16	i	i	i
CCCOc1ccc(C(=O)NNC(=S)NC(=O)c2cc(-c3ccc(Cl)cc3)nc3ccccc23)cc1	i	i	i	i	i	i
Cc1cccnc1CN1CCN(C(=O)c2cc(COc3ccc4ncccc4c3)on2)CC1	i	i	i	i	i	i
CN1c2ccccc2Oc2nnc(Cl)cc21	i	i	i	26.7	i	i
COc1ccc([N+](=O)[O-])cc1NC(=O)C(C)OC(=O)CSC(C)C(=O)Nc1cc(C)on1 (stereo unspecified)	i	i	i	i	i	i
CCCCCOc1ccc(/C(C)=N/NC2=NCCN2)cc1	i	i	i	i	i	i
CCCC#Cc1ccc2c(c1)O[C@@H](CN(C)Cc1ccc3c(c1)OCO3)[C@H](C)CN([C@@H](C)CO)S2(=O)=O	i	i	i	i	i	i
CCc1nnc(NC(=O)C2c3ccccc3Oc3ccccc32)s1	i	37	i	i	i	i
O=C(CN(C1CCCCC1)S(=O)(=O)c1ccc(Cl)cc1)N1CCOCC1	i	i	i	27.1	i	i
Cc1ccc(S(=O)(=O)N2[C@@H](c3ccc(C(C)(C)C)cc3)C(C(=O)O)=CC[C@H]2c2ccc(C(C)C)cc2)cc1	i	i	i	i	i	i
O=C(c1cc(COc2ccc3ncccc3c2)on1)N1CCCC(O)C1 (stereo unspecified)	i	i	i	i	i	i
COCCNc1nc(N)c([N+](=O)[O-])c(NCc2ccccc2)n1	i	i	i	i	i	i
COc1ccc(CCNC(=O)c2ccc(Cl)c(S(=O)(=O)N3CCCC3)c2)cc1	i	i	16	i	i	i
